Here are results for nine compounds from PubChem BioAssay (NCI).

About 83,000 compounds went through this panel and 20% of them were active in at least one assay; those are over-represented in the sample as a whole.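 Testing used 96-well plates and a 48-hour single-concentration exposure. Example: -40 means 40% of the starting cells died.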 Values without a mark were called inactive. Active and inactive are the calls of the source. Rule for the calls: active = growth percent below 10; inactive = the rest.

Test systems include SR leukemia; OVCAR-8 ovarian; OVCAR-5 ovarian; OVCAR-4 ovarian; SK-OV-3 ovarian; IGROV1 ovarian; OVCAR-3 ovarian; HS 578T breast; NCI/ADR-RES ovarian; T-47D breast; BT-549 breast; MDA-MB-435 melanoma; SW-620 colon; MCF7 breast; HCT-116 colon; HCC-2998 colon; KM12 colon.
Holding throughout (assay): NCI-60 one-dose screen, 48 h (100 = growth as untreated, 0 = no growth, -100 = all killed)
What all share (settings): 10 µM unless noted

As to `c1ccc(CO[C@H]2CO[C@H]3[C@@H]2OC[C@@H]3Oc2ccc(Nc3ncnc4ccsc34)cc2)cc1`, the growth is 60.6% in the assay on SR leukemia; 81.6% with OVCAR-8 ovarian; 94.9% in the assay with OVCAR-5 ovarian; 81.8% with OVCAR-4 ovarian; 95.8% in the assay with SK-OV-3 ovarian; 70.3% in the assay on IGROV1 ovarian. Further, the growth in the assay on OVCAR-3 ovarian is 93.7%; in the assay with HS 578T breast, 90.5%; with NCI/ADR-RES ovarian, 73.3%; in the assay on T-47D breast it was 38.9%; in the assay on BT-549 breast it was 68.9%; in the assay on MDA-MB-435 melanoma, 83.9%. Also, the growth is 87.6% in the assay with SW-620 colon; 64.9% in the assay on MCF7 breast; 68.9% in the assay on HCT-116 colon; 104% in the assay on HCC-2998 colon; 86.2% in the assay with KM12 colon.
On to `Cc1[nH]c(C(=O)Nc2ccc(C(=O)N3CCNCC3)cc2OC(C)C)c(Cl)c1Cl`, for which the growth in the assay with SR leukemia is -34.3% (active); with OVCAR-8 ovarian, 87.1%; in the assay on OVCAR-5 ovarian it was 90.3%; with OVCAR-4 ovarian, 81.9%; with SK-OV-3 ovarian, 89.3%; in the assay on IGROV1 ovarian, 69.5%. Besides, the growth is 71.4% in the assay with OVCAR-3 ovarian; 73% with HS 578T breast; 80.5% in the assay on NCI/ADR-RES ovarian; 64.1% in the assay with T-47D breast; 93% in the assay on BT-549 breast; 35.9% in the assay with MDA-MB-435 melanoma. Besides, the growth in the assay on SW-620 colon is -55.8% (active); with MCF7 breast, 60%; in the assay with HCT-116 colon it was 14.5%; with HCC-2998 colon, -45.9% (active); with KM12 colon, 50.9%.
As for `COc1cccc2c(=O)c3c(sc12)c(N1CCNCC1)nc1ccccc13`, the growth is -33.9% (active) in the assay with SR leukemia; 53.2% in the assay on OVCAR-8 ovarian; 94.9% with OVCAR-5 ovarian; -41.4% (active) in the assay with OVCAR-4 ovarian; 83% in the assay with SK-OV-3 ovarian; 63.3% in the assay on IGROV1 ovarian. The growth with OVCAR-3 ovarian was -43.8% (active); in the assay with HS 578T breast, 89.5%; in the assay with NCI/ADR-RES ovarian, 73.2%; in the assay with T-47D breast it was 85.5%; in the assay with BT-549 breast it was 97.6%; with MDA-MB-435 melanoma it was 54.7%. For the same compound, the growth in the assay on SW-620 colon is -39.2% (active); with MCF7 breast, 53.2%; in the assay on HCT-116 colon it was -52.4% (active); with HCC-2998 colon, 11.1%; in the assay on KM12 colon it was 46.3%.
Regarding `COc1ccc(OC)c(/C=C2\Oc3cc(OCCN4CCC(Cc5ccccc5)CC4)ccc3C2=O)c1`, the growth was 2.46% (active) with SR leukemia; 78% in the assay with OVCAR-8 ovarian; 92.1% in the assay with OVCAR-5 ovarian; 93.8% with OVCAR-4 ovarian; 93.3% in the assay with SK-OV-3 ovarian; 76.2% in the assay with IGROV1 ovarian. Also, the growth in the assay with OVCAR-3 ovarian was 89.8%; in the assay with HS 578T breast it was 82.2%; in the assay on NCI/ADR-RES ovarian it was 80.2%; in the assay on T-47D breast, 63.1%; with BT-549 breast it was 89.8%; in the assay with MDA-MB-435 melanoma, 87.3%. For the same compound, the growth was 74.5% in the assay with SW-620 colon; 77.3% in the assay with MCF7 breast; 73% in the assay on HCT-116 colon; 19.7% in the assay with HCC-2998 colon; 92.9% in the assay with KM12 colon.
`O=c1c2cc(C(F)(F)F)ccc2sc2c(NCCCNCCO)nc3ccccc3c12`: the growth in the assay on SR leukemia was -39.4% (active); in the assay on OVCAR-8 ovarian, -3.45% (active); with OVCAR-5 ovarian, 64.8%; with OVCAR-4 ovarian it was -41.6% (active); with SK-OV-3 ovarian it was 74.9%; with IGROV1 ovarian it was 15%. For the same compound, the growth in the assay with OVCAR-3 ovarian was -73.8% (active); in the assay on HS 578T breast, -9.58% (active); with NCI/ADR-RES ovarian, 1.68% (active); in the assay with T-47D breast it was -6.02% (active); in the assay on BT-549 breast it was 86.1%; in the assay on MDA-MB-435 melanoma it was -73% (active). For the same compound, the growth is -75.9% (active) in the assay on SW-620 colon; -59.7% (active) with MCF7 breast; -72.8% (active) in the assay with HCT-116 colon; -89.8% (active) in the assay on HCC-2998 colon; -67.8% (active) in the assay with KM12 colon.
Take `COc1cc2cc(Oc3ccc(NC(=O)Nc4cccc(C(F)(F)F)c4)cc3)c(C)nc2cc1OCCN1CCOCC1`: the growth in the assay on SR leukemia is 9.31% (active); with OVCAR-8 ovarian, 25.1%; in the assay on OVCAR-5 ovarian, 109%; with OVCAR-4 ovarian, 20.1%; in the assay on SK-OV-3 ovarian, 92%; in the assay with IGROV1 ovarian, 57.7%. The growth is 28.6% in the assay with OVCAR-3 ovarian; 86% in the assay with HS 578T breast; 45.3% in the assay with NCI/ADR-RES ovarian; 30.3% in the assay with T-47D breast; 70.8% in the assay with BT-549 breast; 30.4% in the assay on MDA-MB-435 melanoma. Moreover, the growth was 36.9% in the assay with SW-620 colon; 9.35% (active) in the assay on MCF7 breast; 17.4% in the assay on HCT-116 colon; 89.2% in the assay with HCC-2998 colon; 29.8% in the assay with KM12 colon.
As to `CCCCCCCCCCCCCCCCCCOc1ccccc1CCCOP(=O)(O)OCC[N+](C)(C)C`, the growth in the assay on SR leukemia is 11.4%; with OVCAR-8 ovarian, 64.8%; in the assay on OVCAR-5 ovarian, 75.6%; in the assay on OVCAR-4 ovarian it was 89.9%; with SK-OV-3 ovarian it was 85%; with IGROV1 ovarian, 15.5%. The growth is 84.5% with OVCAR-3 ovarian; 93.5% in the assay with HS 578T breast; 95.4% in the assay on NCI/ADR-RES ovarian; 87.8% with T-47D breast; 77.4% in the assay on BT-549 breast; 91.6% in the assay with MDA-MB-435 melanoma. Moreover, the growth was 69.2% in the assay on SW-620 colon; 60.5% with MCF7 breast; 44.9% with HCT-116 colon; 50.9% with HCC-2998 colon; 13.2% with KM12 colon.
As to `CS(=O)(=O)Nc1cc(-c2ccc3ncnc(Nc4cccc(Cl)c4F)c3c2)cnc1Cl`, the growth is 43.5% in the assay with SR leukemia; 60.8% with OVCAR-8 ovarian; 38.3% in the assay with OVCAR-5 ovarian; 77.2% in the assay with OVCAR-4 ovarian; 30.5% in the assay with SK-OV-3 ovarian; -8.72% (active) in the assay on IGROV1 ovarian. The growth with OVCAR-3 ovarian was 25%; with HS 578T breast, -3.32% (active); with NCI/ADR-RES ovarian, 86.9%; with T-47D breast, -4.02% (active); with BT-549 breast, 17.9%; in the assay on MDA-MB-435 melanoma, 46.2%. Also, the growth in the assay with SW-620 colon is 46.3%; in the assay on MCF7 breast, 11%; in the assay with HCT-116 colon, 46.7%; with HCC-2998 colon, 45.3%; with KM12 colon, 69.3%.
For the compound `Oc1ccc(C#CCOc2ccccc2)cc1CNCCN(Cc1ccccn1)Cc1ccccn1`, the growth in the assay on SR leukemia was -4.08% (active); in the assay with OVCAR-8 ovarian, 15.2%; with OVCAR-5 ovarian, 27.2%; with OVCAR-4 ovarian it was 11.3%; in the assay on SK-OV-3 ovarian, 18%; in the assay with IGROV1 ovarian it was 13.4%. Also, the growth in the assay on OVCAR-3 ovarian was 12.1%; with HS 578T breast it was 35.5%; in the assay on NCI/ADR-RES ovarian it was 0.625% (active); in the assay with T-47D breast it was 14.4%; in the assay on BT-549 breast it was 37.7%; with MDA-MB-435 melanoma, 32.6%. Besides, the growth in the assay on SW-620 colon was 15.6%; with MCF7 breast, 4.05% (active); with HCT-116 colon, 9.79% (active); in the assay with HCC-2998 colon it was 28.4%; in the assay with KM12 colon it was 18.9%.
